HttQ103 aggreg: qHTS Multiplex Assay to Identify Dual Action Probes in a Cell Model of Huntington: Aggregate Formation (GFP). PC12 HttQ103-GFP aggregates, Acumen cytometry, 40 h. Potency, µM (highest dose often 46.1 µM), inactives show at the highest dose activity change, negative = inhibition, most hits filed as inhibitors. 220,000 compounds, 1.1% hits. AID 1688, 2009; also: % is scaled to controls: 0 for no effect and ±100 for the full control effect; nearly all actives have a fitted effect of over 60% in size
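Ecdysone-promoter PC12 model expressing HTT exon 1 Q103 fused to GFP, induced by tebufenozide at 100 nM final. Compounds titrated; aggregates sized 1–25 µm scored on a 488 nm laser cytometer.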
HepG2 viability: qHTS for Inhibitors of TGF-b: Cytotox Counterscreen; Potency, µM (highest dose often 46.1 µM), for inactives: at the highest dose activity change, negative = cytotoxicity, actives largely listed as cytotoxic; HepG2 CAGA-GFP viability, ATP luminescence, 18 h; 410,000 compounds, 0.76% hits; AID 588856, 2011
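CellTiter-Glo luminescence gave cytotoxicity after 18 hours at 37 degrees C. The cells were HepG2 CAGA-GFP in 1% FBS DMEM, stimulated with 500 pg/mL TGF-beta after compound addition. %Activity was normalised to no-cell wells (complete cell-killing) and DMSO (no toxicity), and curves were fitted and classified.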
S2 tox: Viability Counterscreen for Primary qHTS for Inhibitors of ATXN expression; Potency, µM (top dose mostly 56.7 µM), most hits filed as cytotoxic; 400,000 compounds, 0.49% hits; S2 cells (HEK-293 line with an ATXN2-luciferase reporter) viability, CellTiter-Fluor protease fluorescence, 24 h; also: nearly all actives have a fitted effect of over 40% in size
ATXN2 expr inh: Primary qHTS for Inhibitors of ATXN expression. HEK-293 ATXN2-luciferase reporter, luminescence, 24 h. Potency, µM (doses to about 57 µM), for the others: at the top dose activity change, negative = inhibition, most hits filed as inhibitors. 360,000 compounds, 0.72% hits; also: % is scaled to controls: 0 for no effect and ±100 for the full control effect; nearly all actives have a fitted effect of over 55% in size
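qHTS (up to 57 uM final) was run with 24 h compound exposure of reporter cells at 37 °C. Each well was multiplexed: SteadyGlo luminescence measured ATXN2-luciferase expression after a fluorogenic Gly-Phe-AFC viability readout (25 uM final).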
TGFb SMAD3 inh: qHTS for Inhibitors of TGF-b; HepG2 CAGA-GFP TGF-b/SMAD3 reporter, GFP fluorescence, 18 h; TGF-beta stimulated, 500 pg/mL final; Potency, µM (top dose mostly 46.1 µM), for the others: top-dose activity, negative = inhibition, usual class: inhibitors; 410,000 compounds, 1.2% hits; AID 588855, 2011; also: % is scaled to controls: 0 for no effect and ±100 for the full control effect; nearly all actives have a fitted effect of over 65% in size
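HEPG2 CAGA-GFP reporter cells (1000/well, DMEM with 1% FBS) received compounds, then recombinant TGF-beta at 500 pg/mL final for 18 hours at 37 degrees C. Per-cell GFP summed per well was normalised to unstimulated and stimulated DMSO controls before curve fitting.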
HTT cytoprotect: qHTS Multiplex Assay to Identify Dual Action Probes in a Cell Model of Huntington: Cytoprotection (ATP); Potency, µM (titrated, usually from 56.4 µM), for inactives: cytoprotection (ATP increase), hits mostly activators; 230,000 compounds, 0.14% hits; AID 1471, 2008; PC12 HTT-Q103 induced, cytoprotection, ATP luminescence, 40 h; also: % of control where 0% means no effect; nearly all actives have a fitted effect of over 45% in size
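Cells were plated at 1500 per well in phenol red-free DMEM with 5% equine and 5% calf serum. Tebufenozide (100 nM final) and compounds were added, then ATPlite reagent, and luminescence was read.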
An asterisk follows results filed as active; i = inactive; ? = inconclusive; . = no result given; [ ] = another dose, or the depositor's remark. An excerpt weighted towards active compounds, which were near 2.8% of everything screened. Calls follow the shape of the dose curve; as a rule, active = well fitted curve in the direction sought with a large enough effect; inconclusive = small, poorly fitted or top-dose-only effect, or another doubt; inactive = no such curve, though single readings can be large; an effect the other way counts as inactive or inconclusive. Potency is read from the fitted curve at half-maximal effect.

SMILES	HttQ103 aggreg	HepG2 viability	S2 tox	ATXN2 expr inh	TGFb SMAD3 inh	HTT cytoprotect
C/C=C(\NNC(C)=O)c1ccc(O)cc1	.	-4%	.	.	1%	.
COC(=O)C1=C(C(=O)OC)[C@@H]2N(Cc3ccccc3)c3ccccc3[C@@]23C[C@@H](C(=O)OC)N(C(=O)c2ccco2)C3=N1	.	.	.	.	.	-10%[10 µM]
CC(C)OC(=O)CC(=O)CSc1nc2c(c(-c3cccs3)c1C#N)CCC2	11µM*	-1%	.	.	-9%	-4%[1.9 µM]
C=CCSc1n[nH]c(-c2ccc(OCCC)cc2)n1	-29%	-27%	i	47%	0%	-7%[0.074 µM]
Nc1ncn([C@@H]2O[C@@H](CO)[C@@H](O)[C@H]2O)c(=O)n1	.	.	.	.	.	-20%[1.9 µM]
COc1cccc(C(=O)Nc2nc(-c3ccc(S(=O)(=O)N4CCOCC4)cc3)cs2)c1	?	-2%	?	16µM*	8%	6%[1.9 µM]
O=C(NCCc1ccc(Cl)cc1)Nc1cccc(Cl)c1	8.9µM*	-39%	i	-29%	?	-83%
CCOC(=O)/C=C1\CN(Cc2cc(OC)c(OC)c(OC)c2)S(=O)(=O)c2ccc(C(F)(F)F)cc21	.	-15%	?	?	8.9µM*	.
COCc1c(C(=O)N2CCN(C)CC2)cnn1-c1ncc2c(n1)-c1ccccc1CCC2	.	.	i	.	.	.
CCCCN(CCCC)C(=S)NC(=O)C(C)(C)C	-12%	-24%	i	-13%	?	10%[10 µM]
COc1cccc(OC)c1-c1cc(CCCc2cc(-c3c(OC)cccc3OC)nc3ccccc23)c2ccccc2n1	.	-107%	.	.	?	.
COc1ccc(-c2cc(=O)c3cc(F)ccc3[nH]2)cc1	2%	5%	i	23%	12%	10%[96.6 µM]
CC1(C)CC(=O)C=C(C#CC2(O)CCCCC2)C1	.	10µM*	16µM*	?	?	.
C=C1c2ccccc2O[C@H](C(=O)OCC)[C@@H]1C1CCCCC1	.	2%	i	-1%	-5%	.
O=C(CSc1nc(-c2ccccc2)[nH]c1-c1ccccc1)Nc1ccc2c(c1)OCCO2	.	10µM*	.	?	?	.
CC(C)C[C@@H](NC(=O)[C@@H](Cc1ccccc1)NC(=O)c1cnccn1)B(O)O	-18%	.	.	.	.	-83%
COc1cc(C)cc(OC)c1/C=C\C(=O)O	.	.	.	.	.	-8%[10 µM]
CCOC(=O)c1c2c(n(-c3ccc(OC)cc3)c1C)C(=O)C(=O)c1ccccc1-2	.	3.2µM*	8.9µM*	8.9µM*	?	.
CCOC(=O)C1CCN(S(=O)(=O)c2ccc3[nH]c4c(c3c2)CCCC4)CC1	.	-4%	i	0%	-5%	.
Cc1ccc(C(=O)CC2(O)C(=O)N(CCc3ccccc3)c3ccc(Cl)cc32)cc1 (stereo not drawn)	.	11µM*	?	?	18µM*	.
OC(CBr)C[n+]1cc(Br)cc2ccccc21 (stereo not drawn)	.	-12%	.	.	-2%	.
CC1=CC(=O)CC(C)(C)[C@]1(O)/C=C\C(C)=C\C(=O)O	.	.	.	.	.	-11%[10 µM]
CC(=O)c1cccc(NS(=O)(=O)c2ccc(N/C=C\C(=O)c3ccc(F)cc3)cc2)c1	10µM*	-18%	i	?	?	-61%
FC(F)(F)c1ccccc1Cc1c(-c2ccco2)nc2ccc(Cl)cn12	.	6.3µM*	?	-38%	?	.
c1ccc(CN2CCC(Nc3nc(-c4cccnc4)nc4ccccc34)CC2)cc1	3%	-62%	i	?	16µM*	-44%
SMILES	HttQ103 aggreg	HepG2 viability	S2 tox	ATXN2 expr inh	TGFb SMAD3 inh	HTT cytoprotect
CCn1c2ccccc2c2cc(NC(=O)COC(=O)C3CCC(=O)N3)ccc21 (stereo not drawn)	-22%	2%	i	18µM*	5%	-11%[10 µM]
N#CC(=C(O)COC(=O)CCC1CCCCC1)c1nc2ccccc2[nH]1	.	16%	.	20µM*	-5%	.
O=C(N/N=C(\c1ccccc1)c1cccnc1)c1ccc(O)cc1	.	-1%	i	4%	-13%	.
Cc1ccc(-n2cc(CN3CCC(CO)(Cc4cccc(C(F)(F)F)c4)CC3)cn2)cc1	8%[9.22 µM]	11µM*	i	-34%[11.3 µM]	?	-5%[10 µM]
O=C(NCC1CCN(Cc2ccccc2Cl)CC1)c1cc2ccc3cccnc3c2[nH]1	.	16µM*	.	.	16µM*	.
COc1ccc(COc2cc(-c3cccc(OC)c3)nc3ccc(NC(C)=O)cc23)cc1	22%	-7%	i	-1%	3%	-83%
COC(=O)COc1ccc(S(=O)(=O)NCCC2=CCCCC2)cc1Cl	-10%	-40%	i	-5%	-11%	-7%
Cc1ccc2nc(-c3ccc(C)c(NC(=O)COc4ccccc4Cl)c3)oc2c1	.	-22%	.	.	2%	.
CCc1cc(SC#N)cc(CC)c1NC(=O)CCl	9%	-81%	?	?	7.9µM*	.
COc1ccc(-c2nc3c(c4c2C[C@H](c2ccccc2)OC4)CN(S(=O)(=O)c2ccc(C)cc2)CC3)c(C)c1	.	.	.	.	.	-4%[10 µM]
O=C(O)CCCCC(CCSCc1ccccc1)SCc1ccccc1 (stereo not drawn)	.	.	.	16%	.	.
Cc1ccccc1C(=O)NC(=S)N(C)C1CCCCC1	.	-4%	i	28%	9%	.
Cc1ccc(CNc2nc(CN3CCN(C=O)CC3)nc3ccccc23)o1	.	.	i	.	.	.
CC1=C(SCc2ccccc2)C(=O)c2ccccc2C1=O	.	13µM*	?	?	7.9µM*	.
CN(C)CCNc1ncnc2c1sc1nc(-c3ccccc3)c3c(c12)CCCC3	?	14µM*	.	32µM*	?	-94%[10 µM]
CCN1CCN(Cc2c(O)ccc3oc(C)c(C(=O)Nc4cccc(C(F)(F)F)c4)c23)CC1	.	13µM*	?	?	?	.
CCN(CC)c1ccc(N=C2C(=O)Nc3ccccc32)cc1	.	13µM*	?	?	?	.
OCCSc1nc(-c2ccccc2)nc2ccc(F)cc12	-5%[9.22 µM]	-17%	i	.	6%	-11%[10 µM]
COC1=CC(=O)c2nc(Cl)ccc2C1=O	.	1.3µM*	?	3.2µM*	0.89µM*	.
Cc1occc1C(=O)N1CCN(C(c2ccccc2)c2ccccc2)CC1	20µM*	-3%	.	.	-24%	-17%[10 µM]

Bioassay records deposited in PubChem BioAssay by National Center for Advancing Translational Sciences (NCATS).
